Results on 158 variants are retold here after a collection of fitness landscapes (doi:10.1126/science.1257360).

Over roughly 140,000 sequences, “enrichment ratio after two sorts for PhoP signalling” has its median near 0; the highest 2% begin near 11. Only a selection was taken, and the highest values are over-represented in it overall. Where only a bound is given, the exact number is not on record here.

To fix the notation:
B1: PhoQ; a variant is named by its letters at X, in order, P23837 (parent)
chain: MKKLLRLFFPLSLRVRFLLATAAVVLVLSLAYGMVALIGYSVSFDKTTFRLLRGESNLFYTLAKWENNKLHVELPENIDKQSPTMTLIYDENGQLLWAQRDVPWLMKMIQPDWLKSNGFHEIEADVNDTSLLLSGDHSIQQQLQEVREDDDDAEMTHSVAVNVYPATSRMPKLTIVVVDTIPVELKSSYMVWSWFIYVLSANLLLVIPLLWVAAWWSLRPIEALAKEVRELEEHNRELLNPATTRELTSLVRNLNRLLKSERERYDKYRTTLTDLTHSLKTPLXXLQXXLRSLRSEKMSVSDAEPVMLEQISRISQQIGYYLHRASMRGGTLLSRELHPVAPLLDNLTSALNKVYQRKGVNISLDISPEISFVGEQNDFVEVMGNVLDNACKYCLEFVEISARQTDEHLYIVVEDDGPGIPLSKREVIFDRGQRVDTLRPGQGVGLAVAREITEQYEGKIVAGESMLGGARMEVIFGRQHSAPKDE

The variants in the assay derive from B1. As to the kind of experiment: enrichment ratio after two sorts for PhoP signalling (ratio (wild type AVST 3.29)); higher = more functional. The settings on record: with PhoP (E. coli).
QGWY: the enrichment ratio was determined as 75.8.
For MMIM, the enrichment ratio is not above 0.25.
Turning to SAWM, the enrichment ratio is 3.72.
Turning to NAIM, the enrichment ratio was not above 0.25.
As to TQWM, the enrichment ratio is not above 0.25.
To MEIM belongs 48.5; to AGRM, not above 0.25.
Take AGIM: the enrichment ratio is 11.8.
To AGDM belongs not above 0.25.
As to TQRM, the enrichment ratio was not above 0.25.
For SAIM the value was 11.6; for QEIM, not above 0.25; for TQGM, 14.5.
In the case of GPHN, the enrichment ratio is not above 0.25.
Regarding RDSY, the enrichment ratio is not above 0.25.
In the case of HQTV, the enrichment ratio was not above 0.25.
For the variant ISLP, the enrichment ratio was not above 0.25.
For DTRI the value was 1.89.
Consider VMYN, for which the enrichment ratio was not above 0.25.
YTIM: the enrichment ratio came to 1.25.
For the variant SRIM, the enrichment ratio worked out at 13.7.
For SEWM the value was 3.99; for STIM, 15.3.
Take KYIM: the enrichment ratio is not above 0.25.
Regarding SGDM, the enrichment ratio is not above 0.25.
To ITIM belongs not above 0.25; to RGIM, not above 0.25; to TGIM, not above 0.25.
On to SGIM, for which the enrichment ratio was determined as 23.7.
To SEIM belongs 15.1; to SGRM, not above 0.25.
To NCFV belongs not above 0.25; to ACCP, not above 0.25.
For AHDV the value was not above 0.25; for IAPL, 0.723.
With FWFH, the enrichment ratio is not above 0.25.
To NRLH belongs not above 0.25.
For YSSN the value was not above 0.25.
To TQGH belongs 18.9; to TQIM, 17.9; to SQIM, 20.8.
For SNIM, the enrichment ratio is not above 0.25.
To TQPM belongs not above 0.25; to SAGD, not above 0.25; to SAPM, 2.5.
To IQGH belongs not above 0.25; to TQGP, not above 0.25; to TQIV, 1.59.
To SAGM belongs 12.9; to SLIM, not above 0.25; to YRHV, not above 0.25.
On to SCLV, for which the enrichment ratio came out at 9.82.
For QTDD the value was not above 0.25.
In the case of AISA, the enrichment ratio turned out to be 10.4.
Turning to AFMR, the enrichment ratio was not above 0.25.
For MLCP the value was not above 0.25; for HKNV, not above 0.25; for RAQI, not above 0.25.
To MIHT belongs not above 0.25.
To DVMK belongs not above 0.25; to WFDE, not above 0.25; to HTHH, not above 0.25.
For the variant YDIM, the enrichment ratio is not above 0.25.
For ADIM the value was not above 0.25; for TQGA, 2.57; for TQGQ, 28.
On to TQGG, for which the enrichment ratio is 1.42.
As to ATIM, the enrichment ratio was 19.5.
To TDIS belongs 1.04.
For HSAY the value was not above 0.25; for EAHH, not above 0.25.
YEYT: the enrichment ratio is not above 0.25.
To DFEY belongs not above 0.25; to TSCC, 17.3.
For SSTC, the enrichment ratio worked out at 10.3.
Consider IQCC, for which the enrichment ratio was not above 0.25.
For KYCC the value was not above 0.25; for SICC, 17.3; for SNCC, 14.7.
For NSCC the value was not above 0.25; for KSCC, not above 0.25.
To WICC belongs not above 0.25; to SRCC, 0.803.
Turning to SSCC, the enrichment ratio came out at 17.1.
Regarding SQCC, the enrichment ratio came out at 8.97.
For IFYT the value was not above 0.25; for FSGP, not above 0.25; for NGLQ, not above 0.25.
To YYFP belongs not above 0.25; to CTCC, not above 0.25.
For TTCC the value was 11.5; for TQCC, 65.
In the case of DWCC, the enrichment ratio is not above 0.25.
Take FQCC: the enrichment ratio is not above 0.25.
To GTCC belongs not above 0.25.
Regarding STCC, the enrichment ratio was 13.7.
To ITCC belongs not above 0.25; to YTCC, not above 0.25; to EYTF, not above 0.25.
For NSIQ the value was not above 0.25; for HLYG, not above 0.25.
For PLPH the value was not above 0.25; for MDHD, not above 0.25; for IKKC, not above 0.25.
Consider ANVL, for which the enrichment ratio worked out at 13.9.
With AHIL, the enrichment ratio was not above 0.25.
For ANNL the value was 15.7; for HWVL, not above 0.25.
To ANYM belongs 0.253; to ADSL, not above 0.25; to ANSL, 16.8.
For the variant ADVL, the enrichment ratio came to 3.21.
As to ARSL, the enrichment ratio worked out at 0.309.
For ANIL the value was 22.8; for ANYN, not above 0.25.
On to AIIL, for which the enrichment ratio was determined as 1.11.
To GFRD belongs not above 0.25.
As to EGVS, the enrichment ratio was not above 0.25.
Consider WVKG, for which the enrichment ratio was not above 0.25.
To NCEQ belongs not above 0.25; to GGVL, 7.68; to NKTR, not above 0.25.
For TKIL the value was 8.86; for AWCL, 0.642.
For AQEL the value was not above 0.25.
On to WICL, for which the enrichment ratio was not above 0.25.
In the case of AQRL, the enrichment ratio was not above 0.25.
In the case of ANCL, the enrichment ratio was found to be 21.8.
For AICL the value was 17.5; for ADIL, 8.79.
For AQCL, the enrichment ratio came to 16.
Take AKIL: the enrichment ratio was determined as 18.4.
To NICL belongs 3.87; to AKCL, 3.3.
With EAPP, the enrichment ratio was not above 0.25.
Regarding VFQT, the enrichment ratio was not above 0.25.
Regarding VNLF, the enrichment ratio was not above 0.25.
To YIYL belongs not above 0.25.
As for IDEK, the enrichment ratio is not above 0.25.
To TVNP belongs not above 0.25; to YDMC, not above 0.25.
As to WVMR, the enrichment ratio was not above 0.25.
As for KNDA, the enrichment ratio was not above 0.25.
For the variant NLGK, the enrichment ratio is not above 0.25.
To IKGA belongs not above 0.25; to WTQR, not above 0.25.
On to ADSG, for which the enrichment ratio stood at 1.26.
For AISG the value was 19; for AVSG, 16.7; for AHSG, 6.86.
With ACSR, the enrichment ratio was 7.12.
To WISN belongs not above 0.25; to TISN, 13.4; to ACSN, 4.45.
Regarding ACSG, the enrichment ratio worked out at 12.3.
For TIKN the value was not above 0.25.
To KKSG belongs not above 0.25; to ARSG, not above 0.25.
